According to PubChem BioAssay:
Activity calls are given as the source filed them.

Columns and labels:
[1] = binders of probe aFSTL3 on microarray, primary screen, stem cell growth factor project, biochemical, small-molecule microarray, fluorescence 635/667 (AID 1064); conditions: higher = more signal; small-molecule microarray, probe aFSTL3, fluorescence unless noted;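 further: measures binding of the biotinylated anti-FSTL3 antibody to printed compounds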
[2] = binders from COS7 lysate, DM2A8 probe, primary screen, torsin A project, cell lysate, small-molecule microarray, fluorescence 635/667 (AID 1065); conditions: higher = more signal; small-molecule microarray, COS7 cell lysate, probe DM2A8, fluorescence, COS7 lysate expressing mutant human TOR1A unless noted
[3] = binders of probe aFGF2 on microarray, primary screen, stem cell growth factor project, biochemical, small-molecule microarray, fluorescence 635/667 (AID 1067); conditions: higher = more signal; small-molecule microarray, probe aFGF2, fluorescence unless noted;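 further: measures binding of biotinylated aFGF2 protein to printed compounds on slides; z-score merges feature fluorescence and signal-to-noise across triplicate slides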
[4] = binders of probe aFGF10 on microarray, primary screen, stem cell growth factor project, biochemical, small-molecule microarray, fluorescence 635/667 (AID 1071); conditions: higher = more signal; small-molecule microarray, probe aFGF10, fluorescence unless noted;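 further: score merges 667 nm spot intensity and signal to noise from triplicate slides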
[5] = molecular target: Neurogenic locus notch homolog protein 2 (Homo sapiens) (UniProt Q04721); test: Notch2 binders on small-molecule microarrays, primary screen, biochemical, small-molecule microarray, 635 nm fluorescence, stem cell growth factors (AID 1073); conditions: Notch2 binding, higher = more signal
Chain of Neurogenic locus notch homolog protein 2 (Homo sapiens) (Q04721 whole entry, looked up, canonical isoform): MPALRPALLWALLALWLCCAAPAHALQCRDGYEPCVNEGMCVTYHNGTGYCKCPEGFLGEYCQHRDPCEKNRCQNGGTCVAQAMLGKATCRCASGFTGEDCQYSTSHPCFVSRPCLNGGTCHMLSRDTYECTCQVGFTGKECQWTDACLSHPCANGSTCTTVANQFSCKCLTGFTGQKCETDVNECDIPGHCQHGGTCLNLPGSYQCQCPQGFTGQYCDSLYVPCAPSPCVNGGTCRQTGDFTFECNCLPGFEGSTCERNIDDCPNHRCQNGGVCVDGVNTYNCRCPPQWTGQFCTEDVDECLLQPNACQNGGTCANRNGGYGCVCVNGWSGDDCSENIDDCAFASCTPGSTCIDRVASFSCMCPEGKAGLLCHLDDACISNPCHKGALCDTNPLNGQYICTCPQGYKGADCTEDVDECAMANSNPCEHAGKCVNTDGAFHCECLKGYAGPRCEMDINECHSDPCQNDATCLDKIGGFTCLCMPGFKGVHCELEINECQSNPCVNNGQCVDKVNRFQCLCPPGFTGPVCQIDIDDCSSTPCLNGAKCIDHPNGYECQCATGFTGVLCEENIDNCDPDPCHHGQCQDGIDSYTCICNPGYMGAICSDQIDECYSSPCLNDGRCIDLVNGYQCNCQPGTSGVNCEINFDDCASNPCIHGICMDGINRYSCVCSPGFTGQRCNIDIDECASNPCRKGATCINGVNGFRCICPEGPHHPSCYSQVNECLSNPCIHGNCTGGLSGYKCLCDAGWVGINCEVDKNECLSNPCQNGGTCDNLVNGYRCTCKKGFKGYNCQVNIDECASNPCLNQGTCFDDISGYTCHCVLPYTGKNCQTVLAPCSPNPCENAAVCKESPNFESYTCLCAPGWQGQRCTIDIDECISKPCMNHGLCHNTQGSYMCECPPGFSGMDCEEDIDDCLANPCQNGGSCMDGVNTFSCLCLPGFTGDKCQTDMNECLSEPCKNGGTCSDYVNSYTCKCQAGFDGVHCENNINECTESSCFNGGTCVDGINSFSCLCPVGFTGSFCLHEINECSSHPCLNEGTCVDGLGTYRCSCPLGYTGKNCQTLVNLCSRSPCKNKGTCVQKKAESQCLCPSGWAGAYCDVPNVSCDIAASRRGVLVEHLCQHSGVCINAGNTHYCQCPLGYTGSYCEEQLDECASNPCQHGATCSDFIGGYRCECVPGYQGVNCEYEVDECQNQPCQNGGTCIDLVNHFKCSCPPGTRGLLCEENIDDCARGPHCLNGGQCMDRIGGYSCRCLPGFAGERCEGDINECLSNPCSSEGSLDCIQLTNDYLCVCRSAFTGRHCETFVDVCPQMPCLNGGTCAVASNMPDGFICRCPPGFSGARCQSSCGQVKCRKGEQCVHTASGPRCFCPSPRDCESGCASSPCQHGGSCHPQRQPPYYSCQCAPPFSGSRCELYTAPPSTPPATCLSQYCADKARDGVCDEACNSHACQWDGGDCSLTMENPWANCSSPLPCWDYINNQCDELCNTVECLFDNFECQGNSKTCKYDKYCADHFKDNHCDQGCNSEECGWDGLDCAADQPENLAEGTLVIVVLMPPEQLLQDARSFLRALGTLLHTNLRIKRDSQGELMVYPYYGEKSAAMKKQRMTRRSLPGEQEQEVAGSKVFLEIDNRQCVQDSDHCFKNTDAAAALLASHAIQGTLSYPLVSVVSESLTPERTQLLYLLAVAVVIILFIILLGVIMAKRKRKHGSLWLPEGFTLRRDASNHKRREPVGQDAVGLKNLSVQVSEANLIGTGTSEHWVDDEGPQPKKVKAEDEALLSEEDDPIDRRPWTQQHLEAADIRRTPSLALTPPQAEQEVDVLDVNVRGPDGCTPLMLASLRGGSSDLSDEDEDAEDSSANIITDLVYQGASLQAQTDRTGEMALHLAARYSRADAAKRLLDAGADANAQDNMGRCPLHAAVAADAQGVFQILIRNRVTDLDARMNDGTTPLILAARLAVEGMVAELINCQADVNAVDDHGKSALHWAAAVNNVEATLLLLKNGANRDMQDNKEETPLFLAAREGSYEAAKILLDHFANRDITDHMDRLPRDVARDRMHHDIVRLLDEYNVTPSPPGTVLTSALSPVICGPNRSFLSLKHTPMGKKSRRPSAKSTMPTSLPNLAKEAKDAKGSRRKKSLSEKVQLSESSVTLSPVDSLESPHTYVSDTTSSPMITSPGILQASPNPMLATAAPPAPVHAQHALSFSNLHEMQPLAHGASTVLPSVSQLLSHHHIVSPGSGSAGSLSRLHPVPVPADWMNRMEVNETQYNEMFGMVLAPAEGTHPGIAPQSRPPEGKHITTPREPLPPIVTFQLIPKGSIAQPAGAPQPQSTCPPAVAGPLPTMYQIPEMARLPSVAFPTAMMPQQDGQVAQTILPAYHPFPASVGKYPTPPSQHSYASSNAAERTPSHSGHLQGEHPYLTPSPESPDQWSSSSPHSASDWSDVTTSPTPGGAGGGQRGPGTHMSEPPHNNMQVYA

[6] = molecular target: Pro-neuregulin-1, membrane-bound isoform (Homo sapiens) (UniProt Q02297); test: NRG1 binders on small-molecule microarrays, primary screen, psychiatric disease protein project, biochemical, small-molecule microarray, fluorescence 635/667 (AID 1075); conditions: NRG1 binding, 635 nm fluorescence, higher = more signal;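 further: score combines 667 nm spot fluorescence with signal to noise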
Chain of Pro-neuregulin-1, membrane-bound isoform (Homo sapiens) (Q02297 whole entry, looked up, the tested form may be a part, canonical isoform): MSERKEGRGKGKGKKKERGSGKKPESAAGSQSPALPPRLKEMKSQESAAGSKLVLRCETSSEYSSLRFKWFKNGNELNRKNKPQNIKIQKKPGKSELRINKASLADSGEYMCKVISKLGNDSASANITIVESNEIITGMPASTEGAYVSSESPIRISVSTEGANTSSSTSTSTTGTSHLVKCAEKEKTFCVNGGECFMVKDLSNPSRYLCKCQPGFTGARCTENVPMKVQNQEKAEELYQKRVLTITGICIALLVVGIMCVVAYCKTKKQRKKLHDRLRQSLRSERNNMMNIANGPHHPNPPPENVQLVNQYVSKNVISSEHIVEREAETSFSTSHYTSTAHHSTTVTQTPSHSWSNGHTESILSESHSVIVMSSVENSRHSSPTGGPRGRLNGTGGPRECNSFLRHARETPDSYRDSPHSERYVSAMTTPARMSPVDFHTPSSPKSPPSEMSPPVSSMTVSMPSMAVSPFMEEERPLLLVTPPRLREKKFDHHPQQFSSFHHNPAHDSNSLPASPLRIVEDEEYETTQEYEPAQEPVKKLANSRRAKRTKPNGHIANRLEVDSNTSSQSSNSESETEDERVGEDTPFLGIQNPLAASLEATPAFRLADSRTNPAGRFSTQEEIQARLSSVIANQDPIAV

[7] = tested on: Neuregulin-1 EGF-like domain; test: binders of neuregulin-1 EGF-like domain, primary screen, biochemical, small-molecule microarray, 635 nm fluorescence (AID 1081); conditions: small-molecule microarray binding, higher = more signal;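 further: binding of the protein to compounds printed on small-molecule microarray slides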
[8] = FRG1 promoter luciferase signal modulators, primary screen, FRG1 inhibition for FSHD, cell-based, C2C12 myotubes, firefly/Renilla luciferase, luminescence (AID 1084); conditions: higher = more signal, called active from +8 up or from −8 down unless noted
[9] = binders of probe aFST on microarray, primary screen, stem cell growth factor project, biochemical, small-molecule microarray, fluorescence 635/667 (AID 1086); conditions: higher = more signal;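 further: score merges 667 nm fluorescence with signal-to-noise of each printed compound spot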
[10] = binders of probe aHhip on microarray, primary screen, stem cell growth factor project, biochemical, small-molecule microarray, fluorescence 635/667 (AID 1087); conditions: higher = more signal;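 further: score merges spot fluorescence at 667nm with spot signal to noise ratio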

Structure (SMILES)	composite z-score [1]	composite z-score [2]	composite z-score [3]	composite z-score [4]	composite z-score [5]	composite z-score [6]	composite z-score [7]	z-score [8]	composite z-score [9]	composite z-score [10]
COC(=O)[C@@]1(Cc2ccccc2)[C@H]2c3cc(C(=O)N(C)C)[nH]c3C[C@H]2CN1C(=O)c1ccccc1	0.469	-0.365	-0.0063	-0.12	0.335	1.03	0.954	1.82 (inactive)	-0.0765	0.0176
COC(=O)[C@@]1(Cc2ccccc2)[C@H]2c3cc(C(=O)N(C)C)n(C)c3C[C@H]2CN1C(=O)c1ccccc1	0.739	-0.389	0.175	0.536	1.59	2.02	1.14	1.51 (inactive)	0.566	0.189
COc1cc2c(cc1O)C=[N+](C)CC2	-0.0131	-0.532	-0.172	-0.17	-0.718	-0.835	-0.286	-1.13 (inactive)	0.169	-0.639
c1ccc(-c2cc3c(nc2-c2ccccc2)CCNC3)cc1	0.0329	-0.112	-0.0494	-0.296	-0.634	-0.0361	-0.969	-0.148 (inactive)	0.0294	-0.374
CCCc1cc2c(n1Cc1ccc(C)cc1)C(C)C1CN(C(=O)c3ccccc3)C(C)(C(=O)OC)C21 (stereo not given)	1.37	1.32	0.459	1.14	1.43	1.32	1.08	-0.876 (inactive)	1.95	0.321
COc1cc2c(cc1O)C(C)N(C)CC2 (stereo not given)	0.661	-0.144	-0.0345	-0.021	0.358	-0.0581	1.14	-1.13 (inactive)	-0.0662	0.176
CCCc1cc2c(n1Cc1cccc(Cl)c1)C(C)C1CN(C(=O)c3ccccc3)C(C)(C(=O)OC)C21 (stereo not given)	1.04	0.49	0.169	0.241	1.51	1.92	1.11	0.703 (inactive)	0.578	0.192
CCCC=C(CCC)[C@@H](NP(=O)(c1ccccc1)c1ccccc1)c1ccccc1	-0.335	0.0595	0.0354	0.33	1.25	-0.0154	0.318	-0.763 (inactive)	0.714	0.408
C[C@H]1O[C@H]2C3=C(C(=O)[C@@H]4O[C@@H]4[C@@H]3O)[C@@H]1[C@@H]1[C@@H](C)OC=C3[C@@H](O)[C@H]4O[C@H]4C(=O)[C@]312	-0.294	0.0164	-0.102	-0.494	-0.468	-0.48	-0.894	-2.19 (inactive)	-0.293	-0.0994
CCCC[C@@H]1C[C@H]1[C@@H](NP(=O)(c1ccccc1)c1ccccc1)c1ccc(Cl)cc1	1.68	-1.94	-0.129	-0.0013	-0.438	0.291	0.142	0.695 (inactive)	-0.22	-0.0994
COC(=O)[C@H]1[C@H](c2ccccc2)C(=O)[C@]2(O)c3ccccc3O[C@@]12c1ccccc1	-0.521	0.824	-0.0894	0.273	0.472	0.113	0.348	-2.68 (inactive)	-0.12	-0.236
CCCc1cc2c(n1CCO)C(C)C1CN(C(=O)c3ccccc3)C(C)(C(=O)OC)C21 (stereo not given)	1.44	1.73	0.374	0.0514	1.66	1.21	1.14	2.02 (inactive)	1.44	0.593
COC(=O)[C@H]1C(=O)c2ccccc2O[C@@](C(=O)OC)(c2ccccc2)[C@@H]1c1ccccc1	-0.384	-0.262	-0.149	0.179	0.343	-0.454	-1.02	-0.748 (inactive)	-0.204	-0.134
CCCc1cc2c(n1Cc1ccco1)C(C)C1CN(C(=O)c3ccccc3)C(C)(C(=O)OC)C21 (stereo not given)	1.03	1.05	0.13	0.657	1.66	1.35	1.09	0.301 (inactive)	0.802	1.05
COC(=O)C1(C)C=C2C(=C(C)C(=O)C2C)CN1 (stereo not given)	1.28	-0.297	-0.0627	-0.195	-0.483	0.367	1.55	3.71 (inactive)	0.706	0.107
CCOC(=O)[C@H]1CC=C2C(=O)Oc3ccccc3[C@@H]21	0.0468	-0.775	-0.083	-0.491	-0.316	0.833	-0.169	0.48 (inactive)	-0.203	-0.0645
